Test results published in PubChem BioAssay (NCATS).
Where “and” joins values, the source holds several entries; their conditions need not be identical. Identical values can stand only once. Inconclusive results are not listed. Where a call stands in place of a potency, no number is given. A number with no mark means an inactive call. Calls of active or inactive are those of the source. Unless noted, the call rests on the fitted dose curve; in most records, active means well fitted curve in the direction sought with a large enough effect; inconclusive means small, poorly fitted or top-dose-only effect, or another doubt; inactive means no such curve, though single readings can be large; an effect the other way counts as inactive or inconclusive.

Experiments:
[1] = molecular target: Cellular tumor antigen p53 (Homo sapiens) (UniProt P04637); experiment: Primary qHTS for small molecule compounds that upregulate eGFP-tagged delta133p53alpha (in N-terminal) cells. (AID 2060322); conditions: NCI-H358 eGFP-delta133p53alpha fluorescence, 24 h; activation: hits give high values; further: series mostly up to about 56 µM; nearly all actives have a fitted effect of over 75% in size
Procedure, shortened: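 NCI-H358 cells pre-induced 24 h with 10 ng/ml doxycycline to express N-terminal eGFP-delta133p53alpha, then dosed 24 h at 37C without doxycycline; fixed, Hoechst-stained, GFP intensity by laser scanning cytometry, normalized to DMSO (0%) and 57.5 uM 5-azacytidine (100%).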

[2] = molecular target: Cellular tumor antigen p53 (Homo sapiens) (UniProt P04637); experiment: Primary qHTS for small molecule compounds that upregulate eGFP-tagged delta133p53alpha (in C-terminal) cells. (AID 2060324); further: potency means the concentration at half of the fitted maximal effect
Procedure, shortened: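 C-terminal eGFP-tagged delta133p53alpha NCI-H358 line; dox-induced (100 ng/ml, 24 h) then plated without dox; compounds pinned in titration, 24 h 37 °C/5% CO2; PFA fix, Hoechst nuclei; GFP by LSC.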

[3] = molecular target: Aldehyde dehydrogenase, mitochondrial (Homo sapiens) (UniProt P05091); experiment: qHTS for Inhibitors of the Aldehyde Dehydrogenase Family (ALDH2) Validation screens (AID 2061302; active means well fitted inhibition curve with a large enough effect; title and protocol of this record describe different tests)
[4] = molecular target: Retinaldehyde dehydrogenase 3 (Homo sapiens) (UniProt P47895); experiment: qHTS for Inhibitors of the Aldehyde Dehydrogenase Family (ALDH1A3) Validation screen (AID 2061312); further: nearly all actives have a fitted effect of over 45% in size

Chain of Cellular tumor antigen p53 (Homo sapiens) (P04637 whole entry, looked up): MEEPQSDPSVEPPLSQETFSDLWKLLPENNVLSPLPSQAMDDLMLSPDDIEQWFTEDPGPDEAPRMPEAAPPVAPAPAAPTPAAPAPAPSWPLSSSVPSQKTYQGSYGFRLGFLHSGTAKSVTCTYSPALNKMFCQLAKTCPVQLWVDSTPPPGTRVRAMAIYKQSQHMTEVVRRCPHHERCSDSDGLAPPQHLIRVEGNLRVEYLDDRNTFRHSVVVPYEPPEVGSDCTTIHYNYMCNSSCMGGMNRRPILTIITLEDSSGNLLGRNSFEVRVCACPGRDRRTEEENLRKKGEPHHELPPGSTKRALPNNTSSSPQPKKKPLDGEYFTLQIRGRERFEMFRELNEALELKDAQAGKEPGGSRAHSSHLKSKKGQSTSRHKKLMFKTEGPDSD

| Compound | activation [1] | Potency [2] | Potency [3] | Potency [4] |
| --- | --- | --- | --- | --- |
| CCN(c1nc(N)c(C(=O)N=C(N)N)nc1Cl)C(C)C | -41.7% | inactive | inactive | inactive |
| CC1CCN=C(N)S1 (stereo not drawn) | -24.3% | inactive | inactive | inactive |
| Nc1nc(Cl)nc2c1ncn2[C@@H]1O[C@H](COP(=O)(O)OP(=O)(O)OP(=O)(O)O)[C@@H](O)[C@H]1O | -39.8% | inactive | inactive | inactive |
| N[C@H](CCCP(=O)(O)O)C(=O)O | -16.6% | inactive | inactive | inactive |
| CCCN(CCC)CCc1cccc2c1CC(=O)N2 | 6.69% and 9.01% | inactive | inactive | inactive |
| OC[C@H]1O[C@@H](n2cnc3c(NC4CCCC4)ncnc32)[C@H](O)[C@@H]1O | -30.9% | inactive | inactive | inactive |
| c1ccc(C2CN3CCSC3=N2)cc1 (stereo not drawn) | 27% | inactive | inactive | inactive |
| O=C(O)C1CCNCC1 | -2.71% | inactive | inactive | inactive |
| CCCCCN(CCCCC)C(=O)C(CCC(=O)O)NC(=O)c1ccc(Cl)c(Cl)c1 (stereo not drawn) | 13% and -3% | inactive | inactive | inactive |
| NC(N)=N/N=C/c1c(Cl)cccc1Cl | 35% | inactive | inactive | inactive |
| O=C1NC(=O)c2c1c(-c1ccccc1)cc1[nH]c3ccc(O)cc3c21 | -2.02% | 26.9 µM (active) | inactive | inactive |
| Clc1cccc(Cl)c1NC1=NCCN1 | -3.23% and -7.34% and -13.7% | inactive | inactive | inactive |
